Drawing on PubChem BioAssay AID1220 (Sanford-Burnham Center for Chemical Genomics, 2008), this text covers inhibition for 29 compounds.

SMILES strings stand for the structures. Hit rate of the full screen: of about 190,000 compounds, about 1,300 (0.68%) were called active. The sample as a whole holds a higher share of actives than the screen did. Values without a mark were called inactive. Rule as the data show it: active = inhibition above about 50%; inactive = the rest.

The experiment deals with Mannose-6-phosphate isomerase (Homo sapiens) (UniProt P34949). Kind of experiment: human PMI inhibitors, high substrate, primary screen, biochemical, fluorescence intensity, high mannose 6-phosphate (AID 1220). The conditions noted are these: recombinant PMI enzyme, coupled fluorescence intensity; at 20 µM; hits give high values.
Sequence of Mannose-6-phosphate isomerase (Homo sapiens) (P34949 whole entry, looked up): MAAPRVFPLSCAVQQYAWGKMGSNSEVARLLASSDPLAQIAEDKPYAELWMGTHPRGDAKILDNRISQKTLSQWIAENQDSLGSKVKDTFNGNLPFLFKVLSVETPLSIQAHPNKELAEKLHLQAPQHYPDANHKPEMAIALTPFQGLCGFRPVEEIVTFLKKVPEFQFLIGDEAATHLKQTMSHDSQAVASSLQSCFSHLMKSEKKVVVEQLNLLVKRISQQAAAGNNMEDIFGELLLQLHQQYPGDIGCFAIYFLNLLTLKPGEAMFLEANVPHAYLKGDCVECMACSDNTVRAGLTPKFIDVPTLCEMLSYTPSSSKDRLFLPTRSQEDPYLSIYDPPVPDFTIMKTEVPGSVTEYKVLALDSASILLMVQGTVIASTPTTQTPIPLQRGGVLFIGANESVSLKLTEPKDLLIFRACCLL
Broadly, the inhibition is the relative decrease from the control value, in per cent. For the compound `Cc1nnc(Sc2nc3c(c(=O)n(C)c(=O)n3C)n2Cc2ccc(Cl)cc2)s1`, the inhibition is 7.9%.

On to `S=C(Nc1ccc(N2CCOCC2)cc1)Nc1ccc2snnc2c1`, for which the inhibition was 41%.

For `CC(C)C(=O)Nc1ccc2nn(-c3ccccc3)nc2c1`, the inhibition is -0.5%.

Take `COc1ccc(NC(=O)c2ccc(-n3cccn3)nc2)cc1`: the inhibition is 0.8%.

Take `CCc1ccccc1S(=O)(=O)Cc1ccc(C(=O)NCc2ccc3c(c2)OCO3)o1`: the inhibition is -1.6%.

Turning to `CCc1ccc(O)c(N=Cc2ccccc2O)c1`, the inhibition is 23.3%.

Regarding `COc1ccc(NC(=O)C2CCN(C(=O)NCc3ccccc3)CC2)cc1`, the inhibition was 13%.

Take `O=C(N/N=C\c1c(O)ccc2ccccc12)c1ccc(S(=O)(=O)N2CCCCC2)cc1`: the inhibition was -8.7%.

Take `O=c1oc2c(O)c(O)cc3c(=O)oc4c(O)c(O)cc1c4c23`: the inhibition is 61.2% (active).

As for `CCc1n[nH]c(=S)n1/N=C/c1cc(Br)c(OC)cc1OC`, the inhibition is -2.2%.

For the compound `Cc1ccc(S(=O)(=O)c2c(N)n(CCCO)c3nc4ccccc4nc23)cc1`, the inhibition is 8.6%.

With `O=C(Cn1c(NCCCO)nc2ccccc21)c1cccc(Br)c1`, the inhibition is 4.9%.

For `COCCOC(=O)C1=C(C)N=C2SCCC(=O)N2C1c1cccc(Br)c1` (centres undefined), the inhibition is 1.8%.

For `N#CC1=C(N)Oc2[nH]c(=S)[nH]c(=O)c2C12C(=O)Nc1ccccc12` (centres undefined), the inhibition was 46.2%.

In the case of `O=c1cc(N2CCCCCC2)[nH]c(=O)n1-c1ccccc1Cl`, the inhibition is -6.5%.

Consider `Cc1cccc(N2CCN(C(=O)c3ccccn3)CC2C)c1` (centres undefined), for which the inhibition is 9.3%.

As for `CCN1CCc2c(C#N)c(N3CCCCC3)nc(NCc3ccccc3)c2C1`, the inhibition is 32.5%.

For the compound `NC(=O)C1=C[C@H](c2ccc3c(c2)OCO3)C[C@H](OCc2ccc(CO)cc2)O1`, the inhibition was 59.9% (active).

Consider `Oc1ccc(Br)cc1C=Nc1ccc2c3c(cccc13)CC2`, for which the inhibition is 67.1% (active).

Regarding `CC(C)(C=O)C1=CC(=O)c2ccccc2C1=O`, the inhibition was 12.2%.

Take `CC(=O)C1=C(C)OC(N)=C(C#N)C1c1cccnc1` (centres undefined): the inhibition was 42.6%.

Turning to `COc1cnc(-c2ccccn2)nc1Sc1cccc(Cl)c1`, the inhibition is 2.4%.

For the compound `CCOc1cc(NC(=S)NCCCN2CCOCC2)c(OCC)cc1NC(=O)c1ccc(C)cc1`, the inhibition is 52.6% (active).

On to `COc1ccc(CC(NC(C)=O)C(=O)NC2CCN(S(=O)(=O)c3ccccc3)CC2)cc1OC` (centres undefined), for which the inhibition is 4.4%.

Consider `O=C(N/N=C/c1ccncc1)c1cccc(NC(=O)c2ccc(Cl)cc2)c1`, for which the inhibition is -140%.

As for `CN=C1SC(CC(=O)Nc2cc(Cl)ccc2Cl)C(=O)N1C` (centres undefined), the inhibition was -9.7%.

Take `Cc1ccc(NC(=O)c2cc3ccccc3o2)cc1S(=O)(=O)N(C)C`: the inhibition was 36.9%.

Turning to `O=C(Oc1c(CN2CCOCC2)cc(Cl)c2cccnc12)c1ccccc1Cl`, the inhibition was 57.1% (active).

As to `CC(=O)N1c2ccccc2NC2=C(C(=O)CCC2)C1c1ccc(F)cc1` (centres undefined), the inhibition was 13.6%.
